# Assay results taken from the supplement of paper PMC3342239.
# Counter-ions that a name gives are not always drawn.
# System: Saccharomyces cerevisiae
# Test: fraction of cells in G1 phase (DNA content, flow cytometry); higher = more cells with unreplicated DNA (G1 delay)
# Conditions: temperature: 30 C; YPD; JTY2953 pdr5 snq2 (sensitized); drug added to: cultures diluted from stationary phase; 6-7 h
# How it was run: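 Overnight cultures of sensitized JTY2953 were diluted 1∶200 into drug at a final 20 µg/ml and fixed after 6–7 h, and further runs treated dividing JTY2953 or BY4741, fixing them 6 h and 4.33 h later respectively. All growth used YPD at 30°C with S. cerevisiae and library drugs. After ethanol fixation and SYTOX Green staining, flow cytometry recorded 10,000 events. The G1 fraction equals the Dean-Jett-Fox G1 peak area over the G1 plus G2/M areas.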
row,SMILES,fraction of cells in G1 phase
1,CC[C@H](C)C(=O)O[C@H]1CCC=C2C=C[C@H](C)[C@H](CC[C@@H]3C[C@@H](O)CC(=O)O3)[C@H]21 [Mevastatin] (51.2132 µM),0.502
2,CC(C)NCC(O)COc1cccc2ccccc12 (centres undefined) [Propranolol] (77.1155 µM),0.477
3,Nc1ccn([C@@H]2O[C@H](CO)[C@@H](O)C2(F)F)c(=O)n1 [Gemcitabine HCl] (75.9871 µM),0.49
4,CCOC(=O)c1cnc2c(cnn2CC)c1NN=C(C)C [Etazolate] (69.1229 µM),0.5
5,CC(C)Cc1ccc(C(C)C(=O)O)cc1 (centres undefined) [Ibuprofen] (96.9522 µM),0.575
6,CCN(CC)CCOc1ccc(C(=C(Cl)c2ccccc2)c2ccccc2)cc1 [Clomiphene citrate] (49.2645 µM),0.88
7,CCN1CCN(C(=O)N[C@@H](C(=O)N[C@@H]2C(=O)N3C(C(=O)O)=C(CSc4nnnn4C)CS[C@H]23)c2ccc(O)cc2)C(=O)C1=O [Cefoperazone acid] (30.9752 µM),0.487
8,CC1=C(C)C(=O)C(CCCCC#CCCCC#CCO)=C(C)C1=O [Docebenone] (61.2671 µM),0.552
9,CCn1cc(C(=O)O)c(=O)c2cc(F)c(N3CCNCC3)cc21 [Norfloxacin] (62.6295 µM),0.455
